HT1080-NT tox = kills 2HG-producing HT-1080-NT fibrosarcoma cells; AID 686970; hit rate 1.6% among 360,000; HT-1080-NT fibrosarcoma viability, CellTiter-Glo ATP luminescence, 48 h; Potency, µM (highest dose often 46.1 µM), inactives show at the top dose activity, negative = less viability, usual class: cytotoxic;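 note: NT is the 2HG producing partner of a matched IDH1 knockdown line; potency is the fitted concentration of half-maximal effect; 0% = DMSO-treated cells and -100% = media-only wells without cells; nearly all actives have a fitted effect of over 55% in size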
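HT-1080-NT fibrosarcoma cells (2HG-overproducing), 750 cells/well in RPMI with 5% FBS, dosed after 2 h and incubated 48 h at 37C. CellTiter-Glo luminescence normalized to DMSO and no-cell wells; concentration-response curves fitted and classed.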
HT1080 IDH1KD tx = toxicity to HT-1080 IDH1 knockdown cells (counter line); HT-1080 IDH1 knockdown viability, ATP luminescence, 48 h; Potency, µM (highest dose often 46.1 µM), inactives show top-dose activity, negative = toxicity, usual class: cytotoxic; hit rate 2% among 360,000;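 note: potency is the fitted concentration of half-maximal effect; 0% = DMSO wells and -100% = cell-free medium wells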
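HT-1080-IDH1KD cells (IDH1 knocked down), 750/well in RPMI with 5% FBS, treated with compound 48 h at 37 degrees C. Viability by CellTiter-Glo luminescence, normalised to DMSO and no-cell wells; concentration-response curves classed.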
TDP1 cell CPT = DT40-hTDP1 cell growth loss with CPT; chicken DT40 Tdp1-/-;hTDP1 cells + 20 nM CPT, ATP luminescence, 48 h; Potency, µM (doses to about 46.2 µM), for inactives: top-dose activity change, negative = growth inhibition, actives largely listed as inhibitors; hit rate 12% among 420,000; AID 686979; note: potency is the fitted concentration of half-maximal effect; nearly all actives have a fitted effect of over 55% in size
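Chicken DT40 Tdp1-/- cells stably complemented with human TDP1 were seeded at 400 cells/well in medium containing 20 nM camptothecin, exposed to pin-transferred compounds, and grown at 37 °C for at least 48 hr. Viability was read as ATP luminescence.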
DT40 TDP1 no CPT = qHTS for Inhibitors of human tyrosyl-DNA phosphodiesterase 1 (TDP1): qHTS in cells in absence of CPT | hit rate 15% among 420,000 | DT40 Tdp1-/- hTDP1 cells, no CPT, ATP luminescence, 48 h | AID 686978, 2013 | Potency, µM (titrated, usually from 46.2 µM), without a hit: at the highest dose activity change, negative = growth inhibition, hits mostly inhibitors; note: potency is the fitted concentration of half-maximal effect; nearly all actives have a fitted effect of over 55% in size
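Readout: luminescence from CellTiter-Glo after 30 min in the dark at RT. Cells: DT40 Tdp1-/- with stable hTDP1, 400/well. Exposure: compounds alone, ≥48 hr, 37 °C.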
IL1B secr inh = inflammasome signaling inhibition, IL-1 beta readout | THP-1 LPS/ATP IL-1B secretion, AlphaLISA, 16 h; hits give low values | activity change, % at 57.5 µM | hit rate 4.7% among 360,000 | AID 743279; in the data active = activity change below about -50%; inconclusive = mostly about -30% to -49%
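Secreted IL-1B measured by AlphaLISA bead assay after 16 h compound exposure of THP-1 cells; compounds (final up to 57.5 uM) added 1 h before LPS (250 ng/mL) and ATP (1.25 mM) stimulation; lower signal means less secretion.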
The depositor's hits bear a star; ? = inconclusive; nt = no result given. Only some compounds are listed: those with a hit (about 19% of all), similar ones and a draw of the others. Unless noted, calls come from the whole dose curve; as a rule, active = well fitted curve in the direction sought with a large enough effect; inconclusive = small, poorly fitted or top-dose-only effect, or another doubt; inactive = no such curve, though single readings can be large; an effect the other way counts as inactive or inconclusive. Unless noted, % is set by controls: 0 for no effect and ±100 for the full control effect.

SMILES	HT1080-NT tox	HT1080 IDH1KD tx	TDP1 cell CPT	DT40 TDP1 no CPT	IL1B secr inh
CC(Nc1cccc([N+](=O)[O-])c1)C(=O)Nc1ccc(S(=O)(=O)N2CCCC2)cc1 (configuration not stated)	0%	-5%	15µM*	15µM*	?
Cc1cc(C)c2nc(-c3ccccn3)cc(C(=O)n3cccn3)c2c1	18%	13%	?	18µM*	0
COc1cccc(NC(=O)CN(C)C(=O)c2cc(-c3ccc(F)cc3)nc3ccccc23)c1	-15%	-30%	?	?	-62*
C=CCNc1nc(NCCCN2CCCC2=O)c2sc(-c3ccccc3)cc2n1	?	?	18µM*	21µM*	nt
O=C(COc1ccccc1)Nc1cccc(-c2nc3ccccc3[nH]2)c1	?	?	?	23µM*	-101*
CCOC(=O)Cn1c(CN2CCN(c3ccc(OC)cc3)CC2)nc2c1c(=O)[nH]c(=O)n2C	nt	nt	-2%	-20%	nt
CCN(CCCNC(=O)c1nn(-c2ccc(C)cc2)c(=O)c2c1c1ccccc1n2C)c1cccc(C)c1	nt	nt	-27%	?	nt
COc1ccc(CNC(=O)CCc2c(C)nc3c(c2C)c(=O)n(C)c(=O)n3C)cc1	nt	nt	-4%	-12%	nt
CN1CCN(CCCNC(=O)c2ccc3c(c2)N(Cc2ccc(F)cc2)CCS3)CC1	-19%	?	16µM*	?	-8
O=C(NC(C(=O)c1ccccc1)c1ccccc1)c1ccccc1 (configuration not stated)	-10%	-8%	0%	?	15
O=C1Nc2ccccc2/C1=C\C(=O)c1ccccc1	18µM*	?	2.9µM*	2.1µM*	-21
Cc1cc(-c2n[nH]c(=S)n2/N=C/c2cc([N+](=O)[O-])ccc2Cl)n[nH]1	-19%	-19%	5.2µM*	18µM*	42
CCOc1ccccc1N1C(=O)c2ccccc2N/C1=C\N1CCN(C(=O)c2ccco2)CC1	?	-8%	-23%	?	nt
Cn1c(=O)c2c(nc(N3CCC(C(N)=O)CC3)n2CCSc2nc3ccccc3s2)n(C)c1=O	0%	10%	?	?	13
Cc1ccccc1OCC(=O)N1N=C(C(F)(F)F)CC1(O)C(C)(C)C (configuration not stated)	?	?	?	16µM*	-11
CC(=O)N1CCCN(Cc2cn(-c3cc(C)ccc3C)nc2-c2ccccc2)CC1	-10%	-6%	18µM*	?	22
CCCCOC(=O)c1ccc(NC(=S)NC(=O)c2c(Cl)cnn2C)cc1	-11%	-13%	23µM*	16µM*	1
CC(=O)c1ccc(NC(=O)c2sc3nc(N4CCOCC4)c4c(c3c2N)CCCC4)cc1	0%	1%	?	21µM*	-8
COc1ccc(CC(=O)Nc2cccc(-c3nnc(-c4ccco4)o3)c2)cc1	-9%	-11%	7.3µM*	7.3µM*	-20
COc1ccccc1NC(=O)Nc1c(C)nn(C)c1C	8%	5%	9%	-12%	23
CC(C)=N/N=C1/NC(=O)C(CC(=O)Nc2cc(Cl)ccc2C)S1 (configuration not stated)	0%	-2%	1%	-8%	8
Cc1ccc(CN2CCN(/N=C/C=C/c3ccccc3[N+](=O)[O-])CC2)cc1	-14%	-9%	16µM*	21µM*	-89*
CCN(CC)c1cc(C)c2ccccc2n1	1%	6%	3%	-4%	23
CCC(=O)N1CCc2cc(Br)cc(S(=O)(=O)N3CCCC(C(=O)Nc4cc(C)ccc4OC)C3)c21 (configuration not stated)	nt	nt	-21%	?	nt
CC[C@@H]1CCCCc2ccccc2[C@H](C(=O)C[C@@H](O)CC(C)=O)OC1=O	25%	1%	21µM*	-2%	9
SMILES	HT1080-NT tox	HT1080 IDH1KD tx	TDP1 cell CPT	DT40 TDP1 no CPT	IL1B secr inh
Cc1ccc(NS(=O)(=O)c2c(C)[nH]c(=O)[nH]c2=O)c(C)c1	-2%	5%	0%	2%	2
O=C(Nc1ccc(S(=O)(=O)Nc2ncccn2)cc1)c1cccc(S(=O)(=O)N2CCCC2)c1	23%	0%	-19%	-3%	-1
O=C(NCCCN1CCOCC1)c1ccccc1N1C(=O)[C@@H]2Cc3c([nH]c4ccccc34)C(c3cccc(Cl)c3)N2C1=O (some centres not stated)	?	?	9.2µM*	10µM*	39
CN(C)S(=O)(=O)N1CCC(Oc2ccc(C(=O)NC3Cc4ccccc4C3)cc2)CC1	-3%	0%	?	16µM*	17
Fc1ccc(CSc2nnc(-c3cccnc3)o2)cc1	-2%	-2%	-9%	-15%	-12
Cc1ccc2nc(NNC(=O)c3ccc4c(c3)OCCO4)sc2c1	-4%	-12%	-21%	?	14
O=C(O)c1cc(S(=O)(=O)NCCCN2CCCC2=O)ccc1Cl	-3%	4%	-2%	9%	7
CCCCCn1c(=O)[nH]c2cc(C(=O)NC(C)CC)ccc2c1=O (configuration not stated)	nt	nt	-1%	-1%	nt
O=C(Cn1cncc1-c1ccc([N+](=O)[O-])cc1)Nc1ccccc1F	-7%	-23%	?	-16%	49
Cc1ccc(O)c(N=Nc2ccc(S(=O)(=O)N3CCOCC3)cc2)c1	1%	-1%	2%	-16%	-5
COc1ccccc1-c1cccc(-c2nc(C(=O)Nc3nccs3)cc3c2[C@H](CCO)N(C(C)=O)C3)c1	?	?	6.5µM*	5.8µM*	?
C(=C\c1cccc2ccccc12)/c1nnc(-c2cccs2)o1	-2%	-17%	29µM*	?	0
Cc1ccc(NS(=O)(=O)c2ccc(N3CCN(c4ccc(O)cc4)CC3)c([N+](=O)[O-])c2)c(C)c1	?	?	?	16µM*	?
O=C(NC1CCCC1)c1cc(COc2ccc3ncccc3c2)on1	?	?	3.7µM*	2.1µM*	-6
CCOc1cc(CN2CCCC(CNC(=O)c3ccc(F)cc3)C2)ccc1OC (configuration not stated)	0%	6%	?	-11%	-2
COc1ccc(CC(NC(C)=O)C(=O)NC2CCN(c3c4c(nc5ncnn35)CCC4)CC2)cc1 (configuration not stated)	0%	4%	-24%	0%	-9
CSc1ccc(NC(=O)NCCCN2CCC(Cc3ccccc3)CC2)cc1	-19%	-1%	?	23µM*	-54*
Cc1ccc(Cc2c(-c3ccco3)nc3c4ccccc4ccn23)cc1	23µM*	21µM*	18µM*	15µM*	-6
Cc1ccc(CNC(=O)CCC2CCCN(C(=O)CCC(F)(F)F)C2)o1 (configuration not stated)	4%	19%	21%	1%	13
CCN1CCN(c2ncc(C(=O)Nc3cc(Cl)c(OC)cc3OC)c3ccccc23)CC1	-2%	0%	?	21µM*	-12
O=C1N=NC(=O)N1c1ccccc1	?	15%	13%	7%	16
CC1=C(n2nnc([N+](=O)[O-])n2)C(c2cccnc2)C(C#N)=C(N)O1 (configuration not stated)	3%	-21%	9.2µM*	?	?

Compound activity: PubChem, National Center for Advancing Translational Sciences (NCATS)
